# An excerpt weighted towards active compounds, which were near 2.2% of everything screened.
# Autophagy HCS: modulators of autophagy. MEF GFP-LC3 puncta imaging; test concentration mostly 10 µM. calls only at 10 µM (by protocol). 190,000 compounds, 0.98% hits;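 active = percentage of spot-positive cells more than 3 SD above its plate mean, without a fluorescence outlier flag or 80% toxicity; inconclusive = no clear call, values can overlap the other calls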;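 note: spot-positive cell cutoff set from DMSO-treated cells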
# Insulin prom up: MIN6 insulin promoter up-regulation. MIN6 insulin promoter-GFP reporter, high-content imaging; hits give high values. z-score at 5 µM. 190,000 compounds, 0.3% hits. AID 1625;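 active = z-score above 3 at 5 µM with at least 500 cells counted in the well; inconclusive = wells under 500 cells, flagged as cytotoxic or low count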
# DTT redox prof: compounds producing H2O2 with reducing agent – biochemical, NIH compound library profiling, artefact control for MLSCN library redox annotation, primary screen. DTT-dependent redox cycling H2O2, phenol red/HRP absorbance; 100% = 100 µM peroxide control, 0% = buffer. activation, % at 10 µM. 200,000 compounds, 0.03% hits;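 active = activation of at least 50% relative to the plate's high and low controls in the primary single-dose screen; inactive = activation below 50%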;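 note: compound incubated with DTT at 0.8 mM final as the reducing agent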
# p47phox inh: blocks human p47phox regulatory protein of NADPH oxidases; P14598; p47phox/p22phox peptide binding, fluorescence polarization, 2 h; inhibition, % at 24.7 µM; 220,000 compounds, 0.53% hits;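 active = inhibition above about 30%, limit read from the data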;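 note: 0% = p47phox with labelled peptide and 100% = labelled peptide alone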
# Target sequence (P14598 whole entry, looked up): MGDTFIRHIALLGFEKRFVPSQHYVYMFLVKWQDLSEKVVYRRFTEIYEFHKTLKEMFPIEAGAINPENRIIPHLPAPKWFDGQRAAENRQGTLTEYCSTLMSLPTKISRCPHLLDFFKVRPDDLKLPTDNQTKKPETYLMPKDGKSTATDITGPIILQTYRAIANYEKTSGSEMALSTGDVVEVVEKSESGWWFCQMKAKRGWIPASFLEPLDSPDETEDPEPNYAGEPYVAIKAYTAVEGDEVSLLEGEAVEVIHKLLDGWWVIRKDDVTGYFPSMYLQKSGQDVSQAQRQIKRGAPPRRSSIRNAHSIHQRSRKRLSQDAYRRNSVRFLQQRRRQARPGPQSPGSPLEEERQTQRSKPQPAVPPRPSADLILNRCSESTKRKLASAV
# Efa HMGR inh: blocks class II HMG-CoA reductase of Enterococcus faecalis. purified E. faecalis HMGR, NADPH absorbance 340 nm kinetic. inhibition, % at 10 µM. 190,000 compounds, 0.41% hits;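 active = inhibition above a set limit, the median over all tested compounds plus 3 SD, cut at about 9.5% in these data; inconclusive = no clear call, values can overlap the other calls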;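 note: enzyme runs in reverse so mevalonate oxidation gives rising NADPH absorbance; 0% = complete reaction with DMSO and 100% = background rate lacking mevalonate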
# Arbovirus anti: blocks arbovirus infection; arbovirus infection cell-based antiviral screen; 200,000 compounds, 0.37% hits; AID 1251; inhibition, % at 10 µM; in the data active = inhibition above about 30%
# * marks the source's active call; other numbers are inactive results; i = inactive; ? = inconclusive; · = no result shown; + = active, no number; ! = a repeat was not active.
SMILES,Autophagy HCS,Insulin prom up,DTT redox prof,p47phox inh,Efa HMGR inh,Arbovirus anti
CCN1CCN(CCNC(=O)c2ccc(/C=C3/Sc4ccccc4N(Cc4cccc(Cl)c4)C3=O)cc2)CC1,+,-2.06,0.6,71.6*,-0.2,-30.4
CCOC(=O)c1sc(N)c(C(=O)OCC)c1C,·,-0.52,·,-17.2,·,·
O=C(Nc1cccc(-c2csc(Nc3cccc(C(F)(F)F)c3)n2)c1)c1cc([N+](=O)[O-])cc(C(F)(F)F)c1,·,?,·,4.3,·,·
O=[N+]([O-])c1ccc(-c2ccc(/C=N/Nc3nc(NCc4ccccc4)nc(N4CCOCC4)n3)o2)cc1,+,·,-0.2,-57.9,0.5,-31.8
Cc1nnc2sc(SCC(=O)Nc3cccc(Cl)c3)nn2c1=O,i,-0.48,0.4,·,2.4,-9.2
O=[N+]([O-])c1cccc(-c2nc(-c3cccs3)c(-c3cccs3)[nH]2)c1,i,-0.72,1.9,-17.5,0.6,3.5
Nc1nnc(SCC(=O)OCc2ccc(F)cc2)s1,i,0.25,0.0,-8.5,0.4,-5.7
CC1(C)CN(c2cccc(Br)c2)C1=O,i,0.69,-1.1,2.9,0.2,-5.1
CNc1nc(-c2ccccc2)nc(-c2ccc(OC)cc2)c1C#N,i,0.07,-1.1,1.1,12.7*,0.8
Cc1nn(CC(=O)OCCOc2ccc(Br)cc2)c(C)c1[N+](=O)[O-],i,-0.29,0.1,-8.0,-2.8,60.7*
C=C(C)C(=O)Nc1cccc(C2=NOC3(C2)C[C@@H](C(N)=O)N(C(=O)c2ccc(Cl)cc2)C3)c1 (some centres undefined),·,1.24,·,-12.4,·,·
CCCCN1CNC(=S)N(c2ccccc2OCC)C1,i,0.01,-0.2,-6.8,0.3,3.2
Cc1ccc(Nc2nc(N)c([N+](=O)[O-])c(N3CCC(C)CC3)n2)cc1C,i,-0.4,-0.5,3.2,-4.2,-35.6
Cn1ccc(C(=O)Oc2ccc(C(=O)Nc3ccc(F)cc3F)cc2)n1,i,-0.17,0.0,2.6,4.5,4.9
Cc1cccc(OCCN2C(=O)C(=O)c3cc(C)ccc32)c1,+,-0.1,0.2,-1.7,0.5,-16.6
CSc1cccc(NC(=S)N(CCC(C)C)C(C)c2ccncc2)c1 (centres undefined),·,-0.05,·,-9.2,·,·
O=C(CN(Cc1cccs1)C(=O)CCC(=O)Nc1ccccn1)NCc1ccccc1,i,0.03,-0.6,-0.6,-3.2,-2.0
CCOc1ccc2ccccc2c1/C=N/NC(=O)CNC(=O)Cc1ccccc1,i,-0.05,-0.6,-8.8,-1.7,-7.4
C=CCN1C(=O)/C(=C/C=C2/N(CC)c3ccc(S(=O)(=O)N(C)C)cc3N2CC)SC1=S,+,·,0.8,-233.0,3.4,1.5
O=C(O)CCN1CC2([N+](=O)[O-])CC=C(OCCO)C([N+](=O)[O-])(C1)C2 (centres undefined),i,·,-0.3,1.6,-2.3,-0.9
N#C/C(=C\c1ccc(N2CCCCC2)o1)C(=O)Nc1cccc(Br)c1,?,·,0.4,36.6*,-1.6,2.3
Cc1nc2c3cc(Cl)ccc3n(CCN3CCCCC3)c2s1,+,-1.1,0.8,-9.8,0.6,-11.3
O=C(CSc1nnc(-c2cccnc2)n1CCc1ccccc1)N1CCCCC1,+,0.55,0.4,-8.0,1.3,-2.8
Cc1c(OCc2ccc(C(=O)O)o2)ccc2c3c(c(=O)oc12)CCC3,i,-0.37,-2.7,1.5,-7.6,17.3
CCOc1cccc2sc(N(CCN(CC)CC)C(=O)c3cccc([N+](=O)[O-])c3)nc12,i,-0.45,0.1,0.8,-1.1,0.9
SMILES,Autophagy HCS,Insulin prom up,DTT redox prof,p47phox inh,Efa HMGR inh,Arbovirus anti
O=C(Nc1ccon1)c1sc2cc(F)ccc2c1Cl,+,-0.17,0.0,-14.4,-0.5,-4.4
COc1ccc(Cl)cc1NC(=O)c1c(-c2ccccc2)noc1C,i,18*,0.8,-15.9,2.8,-2.2
CC(C)c1ccc2nc3sc(C(=O)N4CCc5ccccc5C4)c(N)c3cc2c1,i,0.87,-8.3,-39.2,-0.7,-33.2
CS(=O)(=O)c1ccc2nc(NC(=O)C3=NN(c4ccccc4)C(=O)CC3)sc2c1,·,0.69,·,-26.7,·,·
O=C(c1ccc(COc2ccccc2Cl)o1)N1CCN(Cc2ccc3c(c2)OCO3)CC1,+!,-0.19,-0.5,-4.1,-4.5,-19.8
Cc1ccc(Cl)cc1N1CCN(CC(=O)Nc2ccc(CN3CCCCC3)cc2)CC1,+,?,2.0,-24.9,7.7,-36.7
Cc1c(=O)n(OCc2c(F)cccc2F)c2ccccc2[n+]1[O-],i,·,-0.7,·,·,·
Cc1cc2nc(CSc3ccccc3)cc(=O)n2[nH]1,i,0.35,-1.6,-14.7,-4.2,1.8
COC(=O)COc1ccc(NC(=O)c2ccco2)cc1,·,-0.19,·,0.0,·,·
Cc1ccc(NC(=O)c2ccc(NCCN)c([N+](=O)[O-])c2)cc1,i,·,-0.3,10.9,1.0,-16.9
Cc1ccc(NC(=O)CCC(=O)c2cccs2)c(O)c1,·,-0.21,·,-7.5,·,·
O=[N+]([O-])c1ccc(-c2nc(-c3cccs3)c(-c3cccs3)[nH]2)cc1,+,·,-1.0,-49.0,1.6,-32.9
CN1CCN(CCCNC(=O)c2ccc(/C=C3\Sc4ccccc4N(Cc4ccccc4F)C3=O)cc2)CC1,i,·,-0.5,86.4*,-2.7,-31.4
O=C(Nc1ccc(-c2csc(Nc3ccccc3)n2)cc1)c1cc([N+](=O)[O-])cc(C(F)(F)F)c1,·,·,·,35.0*,·,·
CN1CCN(/N=C/c2ccc(N(c3ccccc3)c3ccccc3)cc2)CC1,i,·,-0.9,45.7*,-1.9,-41.8
Cc1cc(C)n2c(=S)[nH]nc2n1,i,0.41,0.7,39.8*,-0.3,8.2
CCOc1cc(C)c(S(=O)(=O)Nc2ccc3cn[nH]c3c2)cc1C,i,4.24*,-3.7,-5.7,0.2,-9.6
CC(=O)C1=C(O)C(=O)N(CO)C1c1ccccc1F (centres undefined),i,0.29,-3.3,0.1,-1.3,-2.0
Cc1[nH][nH]c(=O)c1C(c1ccc(-c2ccc(Cl)c(C(=O)O)c2)o1)c1c(C)[nH][nH]c1=O,+,0.27,0.3,5.7,7.0,-0.5
CC(C)c1ccc(NC(=O)CSc2n[nH]c(=O)n2-c2ccc3c(c2)OCCO3)cc1,·,0.28,·,-7.7,·,·
CCOC(=O)C1=C(c2ccccc2)NC(SCC(=O)Nc2cccc(C)c2)=C(C#N)C1c1ccco1 (centres undefined),+,-0.26,-0.4,2.3,0.5,-32.7
CCN(CC)CCN1C(=O)c2oc3ccccc3c(=O)c2C1c1ccccc1 (centres undefined),i,3.66*,-5.2,-20.6,-12.3,6.5
N#C/C(=C\c1ccc(N2CCOCC2)o1)c1nc2ccccc2[nH]1,?,·,3.0,-273.3,-0.9,-16.1
COC(=O)c1ccc(-c2noc(CN3CCCCC3c3nccn3C)n2)cc1 (centres undefined),i,-0.19,-0.4,1.9,-0.6,4.5
